Screening results: PubChem, several laboratories
INS promoter inh – inhibitors of insulin promoter-driven GFP, primary screen, imaging, TRM-6 cells (human fetal islet line), eGFP reporter, cell count; reporter expression induced with tamoxifen; inhibition, % at 2 µM; actives 0.9% (n = 130,000); AID 1273, 2008;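 active = inhibition above the mean plus 3 SD, with well images judged a real hit on visual review, cut at about 60% in these data, passing the limit was not always enough; inconclusive = inhibition over the cutoff but images rejected on review; inactive = inhibition not above the cutoff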
Lmaj promast – Leishmania major promastigote growth inhibition, primary screen. inhibition, % at 10 µM. actives 9% (n = 200,000). Leishmania major promastigotes, resazurin fluorescence viability. AID 1063, 2008; in the data active = inhibition above about 50%;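 note: promastigotes grown with compound for 44 hours at 28 °C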
Cl transport mod – KCC2 cotransporter modulators, thallium flux, primary screen, cell-based, HEK293 KCC2, FluoZin-2 fluorescence, MLSMR; B-score of Tl+ flux slope (higher = more flux/activation; lower = inhibition) at 10 µM; KCC2 cells, thallium flux FluoZin-2 fluorescence; AID 1456, 2008; Solute carrier family 12 member 5 (Homo sapiens), Q9H2X9; actives 2.2% (n = 190,000);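 active = thallium flux slope and its plate-corrected score both differing from the plate sample mean at a set confidence after two filtering rounds, in either direction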;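 note: slope of fluorescence scaled to starting intensity during 10 to 20 s after thallium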
Target sequence (Q9H2X9 whole entry, looked up): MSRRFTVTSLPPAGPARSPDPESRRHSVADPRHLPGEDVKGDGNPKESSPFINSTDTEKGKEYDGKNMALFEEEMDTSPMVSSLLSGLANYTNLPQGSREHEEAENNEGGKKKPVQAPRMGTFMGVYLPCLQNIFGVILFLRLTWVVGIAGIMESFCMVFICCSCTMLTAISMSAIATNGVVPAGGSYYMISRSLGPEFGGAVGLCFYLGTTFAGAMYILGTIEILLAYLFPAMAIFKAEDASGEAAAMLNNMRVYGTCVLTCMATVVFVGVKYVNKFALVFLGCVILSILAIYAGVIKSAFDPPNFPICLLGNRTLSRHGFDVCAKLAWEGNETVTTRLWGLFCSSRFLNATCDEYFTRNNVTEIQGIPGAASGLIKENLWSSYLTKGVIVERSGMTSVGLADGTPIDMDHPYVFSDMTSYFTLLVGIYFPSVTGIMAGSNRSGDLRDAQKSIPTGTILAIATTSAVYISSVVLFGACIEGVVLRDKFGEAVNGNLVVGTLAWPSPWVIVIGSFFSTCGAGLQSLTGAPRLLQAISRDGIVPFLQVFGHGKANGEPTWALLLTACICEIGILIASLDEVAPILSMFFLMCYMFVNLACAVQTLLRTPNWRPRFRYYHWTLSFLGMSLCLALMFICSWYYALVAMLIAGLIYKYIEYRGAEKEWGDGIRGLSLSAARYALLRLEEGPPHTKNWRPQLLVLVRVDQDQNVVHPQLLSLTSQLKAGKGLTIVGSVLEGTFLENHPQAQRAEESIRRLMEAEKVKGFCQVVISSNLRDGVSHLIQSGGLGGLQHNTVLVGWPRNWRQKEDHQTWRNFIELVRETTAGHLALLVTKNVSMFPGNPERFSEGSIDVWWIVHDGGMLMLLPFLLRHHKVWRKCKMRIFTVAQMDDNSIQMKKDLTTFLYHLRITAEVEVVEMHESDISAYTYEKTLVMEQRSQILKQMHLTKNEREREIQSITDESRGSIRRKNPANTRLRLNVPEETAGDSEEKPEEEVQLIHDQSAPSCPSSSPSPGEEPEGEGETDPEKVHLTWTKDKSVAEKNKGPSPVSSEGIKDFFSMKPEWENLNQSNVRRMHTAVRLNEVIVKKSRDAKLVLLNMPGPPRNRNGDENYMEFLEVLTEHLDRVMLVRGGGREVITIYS
ROMK primary – ROMK potassium channel modulators, primary screen, cell-based, thallium flux, MLSMR library. ATP-sensitive inward rectifier potassium channel 1 (Homo sapiens), P48048. Tet-inducible ROMK, thallium flux fluorescence; actives lie on both sides. B-score at 10 µM. actives 2% (n = 130,000). AID 1918, 2009;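 active = signal ratio slope over the read window, or its plate-corrected B-score, at least 3 SD from the plate mean, either direction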;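 note: B-score of the F/F0 ratio slope over 7 to 12 s after thallium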
WT yeast gro inh – growth inhibition of WT strain, primary screen, mitochondrial fusion inhibitor project, WT and mutant strains, chemical genetic; AID 1362, 2008; inhibition, % at 10 µM; actives 2.1% (n = 190,000); mitochondrial fusion phenotypic screen; in the data active = inhibition above about 58%; tested in S. cerevisiae
Insulin prom up – insulin promoter activators in MIN6 cells, imaging, high-content screening, mouse beta cells; MIN6 insulin promoter-GFP reporter; hits give high values; z-score at 5 µM; actives 0.3% (n = 190,000); AID 1625, 2009;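 active = z-score above 3 at 5 µM with at least 500 cells counted in the well; inconclusive = wells under 500 cells, flagged as cytotoxic or low count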
Large screens that a line does not name were inactive. Sampled rows, rich in hits. Any-hit rate of the full collection: about 12%.

O=S(=O)(c1ccc(NC(=S)N/N=C/c2c3ccccc3cc3ccccc23)cc1)N1CCOCC1	Lmaj promast 95 (no result: INS promoter inh, Insulin prom up)
O=C(Nc1ccccc1-c1ccccc1)C12CC3CC(CC(C3)C1)C2	Lmaj promast 88.5 (no result: Cl transport mod, ROMK primary)
Cc1c(CNC(=O)c2cnn3c2NC(c2ccc(Br)cc2)CC3C(F)(F)F)cnn1C (stereo not drawn)	INS promoter inh 80.7 (no result: Cl transport mod)
Cc1ccc(-c2nc3cccnc3o2)cc1NC(=O)COc1ccc(Cl)cc1C	Lmaj promast 94 (no result: ROMK primary)
COc1ccc2cc(CN(Cc3ccco3)Cc3nnnn3C3CCCCC3)c(=O)[nH]c2c1	Lmaj promast 95.8 (no result: INS promoter inh, ROMK primary)
CCCn1c(/C=C/c2ccccc2)nc2ccccc21	Lmaj promast 88 (no result: INS promoter inh, Cl transport mod, ROMK primary)
Cc1nn(Cc2ccc(Cl)c(Cl)c2)c(C)c1NC(=O)c1cc(-c2ccc3c(c2)OCO3)on1	Lmaj promast 77 (no result: Cl transport mod)
CC1CC(C)CN(CCOc2ccc(Br)cc2)C1 (stereo not drawn)	Lmaj promast 82
CN(CCN1CCOCC1)Cc1nc(-c2cccs2)no1	Lmaj promast 72.8 (no result: INS promoter inh)
O=C(Nc1nc2ccccc2s1)c1cnccn1	none
Cc1nn(Cc2ccccc2)c(C)c1NC(=O)c1cc(-c2ccco2)on1	none
COc1cc(CNCCCN2CCOCC2)cc(Br)c1OCC(=O)N1CCCCC1	none (no result: Cl transport mod, ROMK primary)
CC(C)OC(=O)CSc1nnc(-c2ccc(Cl)cc2Cl)o1	none (no result: Cl transport mod)
Cc1ccccc1C(=O)Nc1nc(=S)ss1	Cl transport mod 10.7 (no result: ROMK primary)
OCCNc1nc2ccccc2n1CCN1CCCCC1	none (no result: Insulin prom up)
CC1(C)C2CCC1(C)C(OC(=O)C[n+]1ccccc1)C2 (stereo not drawn)	none (no result: INS promoter inh, Lmaj promast, WT yeast gro inh)
CN(C)S(=O)(=O)c1ccc(-c2ccccc2)cc1	none (no result: Cl transport mod)
S=C(NCCC1=CCCCC1)Nc1ccc(Cl)cc1	none (no result: Insulin prom up)
CC1CCCC(NC(=O)CSc2nnc(N)s2)C1C (stereo not drawn)	none (no result: Cl transport mod, ROMK primary)
CCN1CCN(CCCOc2ccccc2-c2ccccc2)CC1	Lmaj promast 65.5 (no result: INS promoter inh)
c1nnc(NC2=NCCCCC2)s1	none (no result: Cl transport mod)
COC(=O)c1nn(-c2ccc(OC)cc2)c(=O)cc1O	none
COc1ccccc1OCC#CCNC1CCCCC1C (stereo not drawn)	Lmaj promast 78 (no result: INS promoter inh)
COc1ccccc1N1CCN(c2nc3ccccc3nc2C(C#N)C(=O)OC(C)C)CC1 (stereo not drawn)	none (no result: ROMK primary)
CCOc1ccc2cc(/C=C/C(=O)c3ccco3)c(Cl)nc2c1	Lmaj promast 64.1
N#CC1=C(N)Oc2c(oc(CO)cc2=O)C12C(=O)Nc1ccc(Cl)cc12 (stereo not drawn)	none (no result: INS promoter inh, ROMK primary)
CCN(C1CCCCC1)S(=O)(=O)c1ccc(S(=O)(=O)NCc2ccncc2)cc1	none (no result: Insulin prom up)
COc1ccccc1-n1c(SCC(=O)c2ccc(O)cc2O)nc2cc([N+](=O)[O-])ccc21	Lmaj promast 51, WT yeast gro inh 77
O=C(Nc1ccc(Cl)cc1)NC1CCS(=O)(=O)C1 (stereo not drawn)	none (no result: INS promoter inh, ROMK primary)
CC(=O)Nc1ccc(S(=O)(=O)N2CCCCC2c2cccnc2)cc1 (stereo not drawn)	none (no result: INS promoter inh, Cl transport mod)
CCOc1ccccc1OCCCCN1CCCC1	none
COc1cc(CN2CCN(c3cccc(C)c3C)CC2)cc([N+](=O)[O-])c1O	Lmaj promast 71 (no result: INS promoter inh)
COc1ccc(Cn2nnnc2C(C(C)C)N(Cc2ccco2)Cc2cccs2)cc1 (stereo not drawn)	Lmaj promast 77 (no result: ROMK primary)
COc1cc(Cl)ccc1NC(=S)N(CCCN1CCOCC1)Cc1cn(C)c2ccccc12	Lmaj promast 89
COc1ccccc1N1CCN(C(=O)c2ccc3nc(-c4ccco4)c(-c4ccco4)nc3c2)CC1	none
Cc1ccc(-n2ncc(C(=O)Nc3ccc(Cl)cc3)c2C2CCNCC2)cc1C	Lmaj promast 99 (no result: ROMK primary)
COc1ccc(CNC(=O)COC(=O)/C=C/c2cccs2)cc1	none
Cc1onc(-c2ccccc2)c1C(=O)Nc1sc2c(c1C#N)CCC2	none (no result: INS promoter inh, ROMK primary)
Cc1ccc2nc(SCC(=O)Nc3ccc4c(c3)CCC4)[nH]c2c1	none
Cc1ccc2c(c1)[C@@H]1CN(C)CC[C@@H]1N2S(=O)(=O)c1ccc(F)cc1	Lmaj promast 88 (no result: INS promoter inh, Cl transport mod)
CN(C)Cc1c(O)ccc2oc(Cc3ccccc3)cc12	Lmaj promast 77 (no result: ROMK primary)
COc1cc(C(=O)N/N=C(\C)Cc2ccccc2)cc(OC)c1OC	none
CCOC(=O)c1c(C)[nH]c(C)c1C(=O)COC(=O)c1ccc(OC)cc1	none (no result: INS promoter inh)
COc1cc(/C=C(\C#N)c2ccccn2)cc(OC)c1O	none (no result: INS promoter inh, Lmaj promast, ROMK primary, WT yeast gro inh)
Cc1cccc(NC(=S)NC2CCCC2)n1	WT yeast gro inh 72
CCn1c(N2CCN(S(=O)(=O)c3ccccc3C(F)(F)F)CC2)nc2ccccc21	Lmaj promast 74 (no result: INS promoter inh, Cl transport mod, ROMK primary)
CC(C)=NNC(=O)c1c(O)c2ccccc2[nH]c1=O	none (no result: INS promoter inh, Lmaj promast, ROMK primary, WT yeast gro inh)
C#CCOCCOCCOCCNc1nc(N2CCOCC2)nc(N2CCN(C(=O)[C@H](C)n3cc(CCCN=C(N)N)nn3)CC2)n1	none
CN1CCN(C(=O)CCN2C(=O)/C(=C/c3ccccc3Cl)SC2=S)CC1	Lmaj promast 100 (no result: INS promoter inh)
COc1ccc(C(C(=O)NC2CCCCC2)N(C(=O)CCl)c2ccc(Cl)cc2)cc1 (stereo not drawn)	Lmaj promast 100 (no result: INS promoter inh, Insulin prom up)
Cc1ccc(O)c(C(=O)c2cc(C(=O)NCCc3ccccc3)c(=O)n(CCc3ccccc3)c2)c1	Lmaj promast 99.3
CC(C)(C)C1CCC(=NNc2ccc(S(N)(=O)=O)cc2[N+](=O)[O-])CC1 (stereo not drawn)	Lmaj promast 85.2
CCC(C(=O)N1CCN(c2ccccn2)CC1)n1nc(C)n2c(cc3occc32)c1=O (stereo not drawn)	none (no result: ROMK primary)
CC1(C)C(=O)Nc2ccccc2N1C(=O)COC(=O)C12CC3CC(CC(O)(C3)C1)C2	none (no result: ROMK primary)
Cc1ccc(C)c(Oc2nnnn2-c2ccccc2)c1	none (no result: ROMK primary)
CC1(C)CC(=O)C2=C(C1)N1C(=C(C#N)C2c2ccc(Cl)cc2)N=C(N)c2ccccc21 (stereo not drawn)	Lmaj promast 66.0
CCN(CC)CCCNC(=O)C1CCN(C(=O)c2cc3sccc3n2Cc2ccc(F)cc2)CC1	Lmaj promast 99 (no result: INS promoter inh)
COC(=O)/C(=C\c1ccc([N+](=O)[O-])o1)NC(=O)c1ccccc1	Lmaj promast 95.0 (no result: INS promoter inh)
O=C(NC1CCCCCC1)c1cc(S(=O)(=O)N2CCOCC2)ccc1N1CCCCC1	none (no result: ROMK primary)
O=C(Cc1ccc(S(=O)(=O)N2CCOCC2)s1)Nc1nc2c(s1)CCCC2	none (no result: ROMK primary)
CC(C)N1C2OC(C3OC4C(O3)N(C(C)C)S(=O)(=O)N4C(C)C)OC2N(C(C)C)S1(=O)=O (stereo not drawn)	WT yeast gro inh 63 (no result: Cl transport mod)
CC(=O)c1ccc(OCC(O)CN2CCN(CCN3C(=O)c4cccc5cccc(c45)C3=O)CC2)cc1 (stereo not drawn)	Lmaj promast 91 (no result: ROMK primary)
CCCn1nnc(NC(=O)c2ccc3ccccc3c2)n1	none
